The results in this text go back to PubChem BioAssay (Tox21).

The target of test [1] is Thyrotropin receptor (Homo sapiens) (UniProt P16473). The test can be described thus: qHTS assay to identify small molecule antagonists of the thyroid stimulating hormone receptor (TSHR) signaling pathway (AID 1259385; calls by dose curve; also: nearly all actives have a fitted effect of over 20% in size). The essentials: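 TSHR-HEK293 cells (800/well) plated 18 h, then compounds with Ro20-1724 and TSH at 1.5 ng/mL final, 30 min at room temperature. cAMP quantified by HTRF (cAMP-d2/anti-cAMP-cryptate, 1 h); 15 concentrations in triplicate.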
On the technique in general: Quantitative high-throughput screening tests each substance at several concentrations.

Test [2] is described as follows: qHTS assay to identify small molecule agonists of the estrogen receptor alpha (ER-alpha) signaling pathway in the presence of an antagonist - cell viability counter screen (AID 1259386).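 Also: cells exposed to compounds for 22 h at 37 °C before the viability read; nearly all actives have a fitted effect of over 30% in size.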 Also: potency is read from the fitted curve at half-maximal effect. The method in brief: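 Cells are starved of estrogens for 5 days in charcoal-stripped serum, seeded for 24hr and co-treated with ICI-182,780 (10.0nM final) and test compounds. After 22hr at 37C, viability is read as CellTiter-Fluor fluorescence.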

In test [3] the target is Progesterone receptor (Homo sapiens) (UniProt P06401). The test can be described thus: qHTS assay to identify small molecule agonists of the progesterone receptor (PR) signaling pathway (AID 1346784; calls by dose curve; also: nearly all actives have a fitted effect of over 30% in size; also: potency is read from the fitted curve at half-maximal effect). The method in brief: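 PR-UAS-bla HEK 293T cells carrying a UAS-driven beta-lactamase reporter were seeded in medium with 2% charcoal-stripped FBS, preincubated 6 hr at 37C, then exposed to compounds in DMSO for 16 hr; agonism was read by LiveBLAzer B/G FRET fluorescence.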

For test [4] the target is unchanged. The test can be described thus: qHTS assay to identify small molecule antagonists of the progesterone receptor (PR) signaling pathway (AID 1346795; active = well fitted inhibition curve with a large enough effect in the signal ratio in the repeat runs, not every such curve was filed as active; the % refers to the signal ratio). The essentials:
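PR-UAS-bla HEK293T cells carrying a UAS-driven beta-lactamase reporter were plated in medium with 2% charcoal-stripped FBS and rested 6 hr at 37C. Compounds were added with 1 nM R5020 (final) for 16 hr, then FRET substrate loaded 2 hr at room temperature.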

Test [5] in a line: qHTS assay to identify small molecule agonists of the progesterone receptor (PR) signaling pathway - cell viability counter screen (AID 1346799; calls by dose curve; also: nearly all actives have a fitted effect of over 45% in size). The essentials: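 PR-UAS-bla HEK293T cells, 3,000 per well in medium with 2% charcoal-stripped FBS, were preincubated 6 hr at 37C, then exposed to compounds for 16 hr; viability was read as CellTiter-Glo luminescence after 30 min at room temperature.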

Test [6] is described as follows: qHTS assay to identify small molecule antagonists of the TGF-beta/Smad signaling pathway - cell viability counter screen (AID 1346824). Also: nearly all actives have a fitted effect of over 50% in size. The essentials: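 SBE-bla HEK 293T cells, incubated overnight, then compound plus 0.25 ng/mL TGF-beta1 (stock added) for 5 hr at 37 C. Viability was read in the same wells by CellTiter-Glo luminescence after 30 min at room temperature.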

The nature of test [7]: qHTS assay to identify small molecule agonists of the TGF-beta/Smad signaling pathway - cell viability counter screen (AID 1346829). Also: top concentration of the series differs between compounds; nearly all actives have a fitted effect of over 45% in size. The method in brief: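 Tox21 qHTS format: SBE-bla HEK 293T cells treated with DMSO-dissolved compounds for 5 hr; CellTiter-Glo luminescence after 30 min at room temperature.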
The nature of test [8]: qHTS assay to identify small molecule agonists of the TGF-beta/Smad signaling pathway (AID 1346859; active = well fitted activation curve with a large enough effect in the signal ratio in the repeat runs, not every such curve was filed as active; the % refers to the signal ratio; also: series mostly up to about 77 µM). The essentials:
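HEK 293T cells stably carrying a beta-lactamase reporter driven by the Smad binding element were seeded overnight, exposed to DMSO-dissolved compounds for 5 hr at 37 C, 5% CO2, then loaded with FRET substrate for 2 hr at room temperature.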

A short description of test [9]: Human pregnane X receptor (PXR) small molecule agonists, qHTS cell viability counter screen (AID 1346977). Also: nearly all actives have a fitted effect of over 50% in size. The essentials:
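PXR-Luc HepG2 cells in medium with 5% charcoal-stripped FBS were pre-incubated 5hr, then exposed to compounds for 24hr at 37C. Viability was read in the same wells by CellTiter-Fluor fluorescence, reagent added after 23hr with a 1hr incubation.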

Test [10] is described as follows: Caspase-3/7 induction in HepG2 cells by small molecules, qHTS assay (AID 1346978). Also: nearly all actives have a fitted effect of over 15% in size. The essentials:
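Wild-type HepG2 cells, 2,000/well, settled 5 hr at 37 C and 5% CO2, then compound-treated for 17 hr; caspase-3/7 activity read by luminescent Caspase-Glo 3/7 after 30 min at room temperature.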

Test [11] is described as follows: Caspase-3/7 induction in CHO-K1 cells by small molecules, qHTS cell viability counter screen (AID 1346979). Also: nearly all actives have a fitted effect of over 35% in size. Also: potency is read from the fitted curve at half-maximal effect. The essentials: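 Wild-type CHO-K1 cells were seeded at 1,500 per well, rested 5hr at 37 C, then exposed to compounds in DMSO. After 16hr, CellTiter-Fluor reagent was added and fluorescence read 1hr later as the viability measure.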
Test [12] can be described thus: Caspase-3/7 induction in CHO-K1 cells by small molecules, qHTS assay (AID 1346980). Also: nearly all actives have a fitted effect of over 15% in size. The method in brief: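 Wild-type CHO-K1 cells exposed to compounds for 17hr at 37 C, 5% CO2. Caspase-3/7 activity then measured by Caspase-Glo 3/7 luminescence after 30min at room temperature.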
A short description of test [13]: Caspase-3/7 induction in HepG2 cells by small molecules, qHTS cell viability counter screen (AID 1346981). Also: series mostly up to about 92 µM; nearly all actives have a fitted effect of over 30% in size. The essentials:
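Steps: seed 2,000 HepG2 cells per well; incubate 5 hr at 37 C; pin-add compounds in DMSO; incubate 16 hr; add CellTiter-Fluor; after 1 hr at 37 C and 5% CO2, read fluorescence.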

The target of test [14] is Nuclear receptor subfamily 1 group I member 2 (Homo sapiens) (UniProt O75469). The test can be described thus: Human pregnane X receptor (PXR) small molecule agonists, qHTS assay (AID 1346982). Also: nearly all actives have a fitted effect of over 35% in size. Also: potency is read from the fitted curve at half-maximal effect. The method in brief:
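Agonist mode qHTS: PXR-Luc HepG2 cells plated 5 hr before DMSO-dissolved compounds were pinned in, cultured 24 hr at 37 C, 5% CO2; ONE-Glo luminescence readout.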

For test [15] the target is unchanged. The test can be described thus: CYP3A4 induction through human pregnane X receptor (PXR) by small molecules, qHTS assay (AID 1346984). Also: nearly all actives have a fitted effect of over 40% in size. Also: potency is read from the fitted curve at half-maximal effect. The essentials: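 Steps: seed DPX-2 cells, 5 hr at 37C; pin-transfer compounds; 24 hr at 37C; add Luciferin-IPA (3uM final), 3 hr at 37C; add One-Glo, 30 min RT; read luminescence.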
The target is the same in test [16]. Nature of the test: Human pregnane X receptor (PXR) activation by small molecules, qHTS assay (AID 1346985). Also: nearly all actives have a fitted effect of over 40% in size. The method in brief: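 DPX-2 cells (HepG2 co-transfected with a PXR response element and a CYP3A4-promoter luciferase construct) were seeded at 2,000 per well, rested 5 hr at 37C, then exposed to DMSO-dissolved compounds for 24 hr. Activation was read as luciferase luminescence.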

Test [17] deals with Cytochrome P450 2D6 (Homo sapiens) (UniProt P10635). The test can be described thus: Cytochrome P450 Family 2 Subfamily D Member 6 (CYP2D6) small molecule antagonists: luciferase reporter qHTS assay (AID 1671196). Also: nearly all actives have a fitted effect of over 50% in size. Also: potency is read from the fitted curve at half-maximal effect. The method in brief: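 P450-Glo format: CYP2D6 converts a proluciferin substrate to luciferin in an NADPH-driven reaction lasting 1 h at room temperature. Light output, proportional to CYP2D6 activity, reflects interference by test chemicals.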
Background: A reporter such as luciferase makes a cellular process visible.

Test [18] can be described thus: qHTS assay to identify small molecule antagonists of the progesterone receptor (PR) signaling pathway - cell viability counter screen (AID 1346798). Also: series mostly up to about 92 µM; nearly all actives have a fitted effect of over 50% in size. The essentials: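 PR-UAS-bla HEK293T cells in medium with 2% charcoal-stripped FBS were treated with compounds plus R5020 for 16 hr at 37C. Cell viability was then read by CellTiter-Glo luminescence after 30 min at room temperature in the same wells.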

Test [19] deals with Thyrotropin-releasing hormone receptor (Homo sapiens) (UniProt P34981). Nature of the test: qHTS assay to identify small molecule antagonists of the thyrotropin-releasing hormone receptor (TRHR) signaling pathway (AID 1346877; active = well fitted inhibition curve with a large enough effect in the repeat runs, not every such curve was filed as active; also: series mostly up to about 51 µM). The essentials:
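Cells (TRHR-HEK293) are plated and kept 18 h at 37 °C/5% CO2. A calcium-sensitive dye is added for 2 h, compound follows for 5 min at room temperature, and TRH is then given at 1 nM final.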

The target is the same in test [20]. Nature of the test: qHTS assay to identify small molecule agonists of the thyrotropin-releasing hormone receptor (TRHR) signaling pathway (AID 1346891; calls by dose curve; also: series mostly up to about 58 µM). The method in brief:
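TRHR-expressing HEK293 cells were plated 18 h at 37 °C/5% CO2, loaded with calcium dye 2 h at 37 °C, then given compound in DMSO; fluorescence was read kinetically for 3 min at 1 s intervals.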

Where “and” joins values, the source holds several entries; their conditions need not be identical. Identical values can stand only once. Records with an inconclusive call do not appear. A structure can be active in one record and inactive in another. Calls of active or inactive are those of the source. Unless noted, calls follow the shape of the dose curve; as a rule, active = well fitted curve in the direction sought with a large enough effect in the repeat runs; inconclusive = weak or mixed curves; inactive = no such curve, though single readings can be large; an effect the other way counts as inactive or inconclusive.

Chain of Cytochrome P450 2D6 (Homo sapiens) (P10635 whole entry, looked up): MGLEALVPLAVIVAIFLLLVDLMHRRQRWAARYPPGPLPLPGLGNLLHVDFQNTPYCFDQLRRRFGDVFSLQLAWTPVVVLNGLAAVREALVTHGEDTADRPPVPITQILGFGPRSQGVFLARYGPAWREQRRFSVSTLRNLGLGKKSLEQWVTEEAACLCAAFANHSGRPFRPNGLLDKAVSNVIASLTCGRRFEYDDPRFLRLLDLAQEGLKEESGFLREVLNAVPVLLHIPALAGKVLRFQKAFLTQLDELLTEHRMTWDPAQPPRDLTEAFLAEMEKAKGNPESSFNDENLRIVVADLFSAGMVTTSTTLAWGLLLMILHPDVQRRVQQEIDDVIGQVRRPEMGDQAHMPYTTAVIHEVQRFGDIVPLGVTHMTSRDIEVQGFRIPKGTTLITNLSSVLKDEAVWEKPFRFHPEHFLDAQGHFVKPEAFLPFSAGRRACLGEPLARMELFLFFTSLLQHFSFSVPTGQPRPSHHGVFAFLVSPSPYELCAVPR
Chain of Thyrotropin receptor (Homo sapiens) (P16473 whole entry, looked up): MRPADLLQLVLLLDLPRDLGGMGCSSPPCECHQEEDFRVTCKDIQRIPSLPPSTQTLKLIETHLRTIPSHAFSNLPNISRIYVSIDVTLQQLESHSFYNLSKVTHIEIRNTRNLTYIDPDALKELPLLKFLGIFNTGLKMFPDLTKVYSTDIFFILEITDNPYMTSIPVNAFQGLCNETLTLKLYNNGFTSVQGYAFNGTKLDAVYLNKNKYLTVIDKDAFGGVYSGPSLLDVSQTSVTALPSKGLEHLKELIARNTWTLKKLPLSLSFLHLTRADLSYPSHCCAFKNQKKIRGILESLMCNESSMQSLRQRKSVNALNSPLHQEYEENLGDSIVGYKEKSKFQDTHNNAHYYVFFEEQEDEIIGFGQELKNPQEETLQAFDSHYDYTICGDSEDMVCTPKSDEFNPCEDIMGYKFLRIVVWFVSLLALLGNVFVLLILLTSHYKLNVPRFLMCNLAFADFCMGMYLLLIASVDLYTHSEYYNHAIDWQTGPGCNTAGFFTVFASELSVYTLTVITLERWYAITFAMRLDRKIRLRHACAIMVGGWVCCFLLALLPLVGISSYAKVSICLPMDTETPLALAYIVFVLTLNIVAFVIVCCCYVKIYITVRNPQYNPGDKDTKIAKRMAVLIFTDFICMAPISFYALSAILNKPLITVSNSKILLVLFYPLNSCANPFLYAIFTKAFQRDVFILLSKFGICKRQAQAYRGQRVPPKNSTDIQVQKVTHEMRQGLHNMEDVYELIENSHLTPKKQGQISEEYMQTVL
Chain of Thyrotropin-releasing hormone receptor (Homo sapiens) (P34981 whole entry, looked up): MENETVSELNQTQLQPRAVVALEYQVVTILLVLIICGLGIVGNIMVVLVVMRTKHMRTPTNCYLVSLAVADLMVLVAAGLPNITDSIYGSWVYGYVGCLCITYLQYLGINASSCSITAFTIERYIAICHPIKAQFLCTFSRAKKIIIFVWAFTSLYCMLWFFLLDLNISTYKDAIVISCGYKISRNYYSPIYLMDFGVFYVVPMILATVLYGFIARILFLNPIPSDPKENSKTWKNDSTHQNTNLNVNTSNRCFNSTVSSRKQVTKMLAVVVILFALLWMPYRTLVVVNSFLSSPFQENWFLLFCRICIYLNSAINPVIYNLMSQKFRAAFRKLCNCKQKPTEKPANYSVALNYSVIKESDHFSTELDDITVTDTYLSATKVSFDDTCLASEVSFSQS
Chain of Nuclear receptor subfamily 1 group I member 2 (Homo sapiens) (O75469 whole entry, looked up): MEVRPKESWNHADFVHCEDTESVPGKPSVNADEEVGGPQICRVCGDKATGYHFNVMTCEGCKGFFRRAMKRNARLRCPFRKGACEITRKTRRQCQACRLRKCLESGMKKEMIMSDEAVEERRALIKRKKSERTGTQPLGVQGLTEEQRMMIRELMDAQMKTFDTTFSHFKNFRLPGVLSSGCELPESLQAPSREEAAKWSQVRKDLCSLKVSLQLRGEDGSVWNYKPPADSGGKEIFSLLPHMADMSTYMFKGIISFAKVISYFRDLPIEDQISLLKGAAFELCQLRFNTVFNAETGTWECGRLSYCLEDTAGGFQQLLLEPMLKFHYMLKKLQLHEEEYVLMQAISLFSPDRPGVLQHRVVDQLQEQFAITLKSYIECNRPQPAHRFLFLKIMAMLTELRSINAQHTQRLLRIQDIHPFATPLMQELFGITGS
Chain of Progesterone receptor (Homo sapiens) (P06401 whole entry, looked up): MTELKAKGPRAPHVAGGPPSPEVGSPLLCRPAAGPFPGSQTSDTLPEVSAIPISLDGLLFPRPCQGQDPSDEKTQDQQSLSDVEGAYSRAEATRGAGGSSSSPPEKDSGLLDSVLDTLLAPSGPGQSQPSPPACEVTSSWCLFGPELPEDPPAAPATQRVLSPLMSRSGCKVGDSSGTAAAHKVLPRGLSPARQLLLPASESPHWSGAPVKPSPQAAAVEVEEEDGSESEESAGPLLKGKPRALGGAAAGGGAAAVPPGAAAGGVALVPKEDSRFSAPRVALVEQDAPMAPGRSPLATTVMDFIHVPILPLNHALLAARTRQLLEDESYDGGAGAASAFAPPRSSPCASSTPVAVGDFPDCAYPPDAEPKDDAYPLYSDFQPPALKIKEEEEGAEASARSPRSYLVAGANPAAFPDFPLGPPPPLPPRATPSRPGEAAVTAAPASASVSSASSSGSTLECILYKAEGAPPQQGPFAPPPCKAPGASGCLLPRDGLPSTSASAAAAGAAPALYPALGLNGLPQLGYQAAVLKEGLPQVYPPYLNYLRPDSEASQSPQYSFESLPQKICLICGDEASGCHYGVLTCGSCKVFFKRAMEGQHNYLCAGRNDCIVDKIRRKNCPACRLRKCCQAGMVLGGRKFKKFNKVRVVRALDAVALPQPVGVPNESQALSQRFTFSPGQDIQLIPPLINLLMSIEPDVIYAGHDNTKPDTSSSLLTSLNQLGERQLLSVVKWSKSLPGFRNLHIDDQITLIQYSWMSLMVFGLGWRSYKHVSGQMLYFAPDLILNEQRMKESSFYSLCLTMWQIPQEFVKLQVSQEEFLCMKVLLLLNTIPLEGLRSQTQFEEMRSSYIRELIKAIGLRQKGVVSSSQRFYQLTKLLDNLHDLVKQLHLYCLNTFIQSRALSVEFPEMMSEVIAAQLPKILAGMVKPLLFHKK

`O=C(OCc1ccccc1)c1ccccc1`: the molecule was called inactive in [1], in test [8] and in test [12]. In addition, the Potency result in test [2], in test [3], in [4], in [5], in test [6] and in test [7] was “inactive” in each case. Besides, the Potency result in test [9], in test [10], in test [11], in [13], in [14] and in test [15] was “inactive” in each case. Moreover, the Potency entry in test [16] and in test [17] was “inactive” throughout.
For `CC(C)CC(C)CC(O)CC(C)C` (stereo unspecified), the Potency result in test [2], in [3], in [4], in test [18], in test [5] and in test [6] was “inactive” in each case. Also, the Potency entry in [7], in test [20], in [10], in test [11], in test [13] and in [14] was “inactive” throughout. For the same molecule, in test [17], the Potency result was “inactive”. Further, the molecule was called inactive in test [8], in test [19] and in test [12].
Consider `COC(=O)c1ccc(C=O)cc1`, for which the Potency entry in [2], in test [3], in [4], in test [18], in test [5] and in test [6] was “inactive” each time. Besides, the Potency result in test [7], in [10], in [11], in [14] and in test [17] was “inactive” in each case. Besides, the call in test [8] and in test [12] was inactive.
`C[C@]12C[C@H](O)[C@H]3[C@@H](CCC4=CC(=O)CC[C@@]43C)[C@@H]1CC[C@@H]2C(=O)CO`: the outcome in test [1], in [8] and in [12] was inactive. Also, the Potency entry in test [2], in test [4], in [6], in test [7], in [10] and in [11] was “inactive” throughout. For the same molecule, the Potency result in test [13], in test [15], in [16] and in test [17] was “inactive” in each case. The Potency in test [3] was 0.971 µM (active); in [14] it was 8.65 µM (active) and 38.6 µM (active).
As for `CC1=NN(c2ccccc2)C(=O)C1`, the result in test [1], in test [8], in [19] and in [12] was inactive. Also, the Potency result in test [2], in [3], in test [4], in test [6], in test [7] and in test [20] was “inactive” each time. Further, the Potency entry in [10], in test [11], in test [14] and in test [16] was “inactive” throughout. In addition, the Potency in test [15] is 25.1 µM (active); in test [17], 31.9 µM (active) and inactive.
On to `Cc1cnc(NC(=O)C2=C(O)c3ccccc3S(=O)(=O)N2C)s1`, for which the Potency in test [2] is 43.4 µM (active) and inactive; in test [11], 61.3 µM (active) and inactive. For the same molecule, the Potency entry in [3], in test [4], in test [18], in test [5], in [7] and in test [20] was “inactive” each time. In addition, the Potency result in [9], in [10], in test [13] and in test [17] was “inactive” in each case. Moreover, the result in [8], in test [19] and in test [12] was inactive.
Take `COCC(C)N` (stereo unspecified): the result in test [1], in test [8], in [19] and in test [12] was inactive. The Potency result in [2], in test [6], in [7], in [20], in test [9] and in test [10] was “inactive” each time. Moreover, the Potency entry in [11], in [13], in [14] and in test [17] was “inactive” in each case.
